An excerpt weighted towards active compounds, which were near 6.8% of everything screened.
NADH enzymes = inhibitors of PK/LDH coupling enzymes, profiling panel, artefact control, biochemical, MLSMR library; coupled PK/LDH NADH assays, four targets; IC50, µM (top dose mostly 10 µM), without a hit: top-dose inhibition; 65,000 compounds, 0.02% hits; AID 774, 2007;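 active = single-dose screening hits from any of four coupled enzyme assays that gave an IC50 when retested across doses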;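 note: the DPM-DC format reads NADH fluorescence rather than 340 nm absorbance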
Spn MK inh = S. pneumoniae MK inhibitors, primary screen, biochemical, PK/LDH-coupled NADH absorbance; mevalonate kinase [Streptococcus pneumoniae D39]; purified MK, PK/LDH-coupled NADH absorbance 340 nm; inhibition, % at 10 µM; 65,000 compounds, 0.48% hits; AID 555, 2006;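 active = ranked among the strongest by inhibition in the single 10 µM screen, a fixed top-ranked set picked for dose follow-up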
A340 absorber = compound light absorbance at 340 nm, profiling panel, artefact control, biochemical, MLSMR library, data from PS, PMK, MK assays | compound absorbance at 340 nm, fold over control | fold change at 10 µM | 65,000 tested, under 10 active;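 active = at 10 µM dose, initial 340 nm absorbance at least 2 fold that of control wells; inactive = change under 2 fold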;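 note: initial absorbance extrapolated from kinetic A340 decline of NADH oxidation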
Fluor 339 460 = intrinsic fluorescence of library compounds, ex339/em460 – biochemical, MLSMR library, data from DPM-DC assay, artefact control, profiling panel | compound autofluorescence, ex339/em460 nm, NADH buffer; active compounds read high; 1 = no-compound wells, NADH background | fluorescence fold increase at 10 µM | 65,000 compounds, 5.5% hits;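 active = at 10 µM, mean starting fluorescence two-fold or more over control wells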;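 note: signal is the first read of a kinetic run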
Spn PMK inh = S. pneumoniae PMK inhibitors, primary screen, biochemical, mevalonate pathway, pilot trial included. phosphomevalonate kinase (Streptococcus pneumoniae D39). AID 539, 2006. purified PMK, PK/LDH-coupled NADH absorbance 340 nm. 65,000 compounds, 0.49% hits. inhibition, % at 10 µM;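 active = top-ranked compounds by inhibition in the single 10 µM screen, taking a fixed number of the strongest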;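 note: 0% = full reaction with DMSO carrier and 100% = background rate without enzyme reaction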
Spn DPM-DC inh = S. pneumoniae DPM-DC inhibitors, primary screen, biochemical, PK/LDH-coupled NADH fluorescence; diphosphomevalonate decarboxylase (Streptococcus pneumoniae D39); purified DPM-DC; calls only at 10 µM; 65,000 compounds, 0.49% hits;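 active = the 320 compounds with the highest percent inhibition in the single-dose primary screen, excluding strongly autofluorescent ones, cut at about 32% in these data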;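 note: kinetic rate of NADH fluorescence loss reporting ADP formed by the decarboxylase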
An asterisk follows results filed as active; i = inactive; / = no result shown; + = active, no number; [ ] = another dose, or the depositor's remark.

SMILES	NADH enzymes	Spn MK inh	A340 absorber	Fluor 339 460	Spn PMK inh	Spn DPM-DC inh
COc1ccc(-c2ccc(-c3noc(-c4ccccc4F)n3)c(OC)n2)cc1	7%	7	1.1	3.7*	7	/
COc1ccc(OC)c(-c2nc(C(N)=O)c3[nH]c(=O)n(-c4ccc(F)cc4)c3n2)c1	2%	0	1.1	1.1	6	i
COCCNC(=O)C1CCCN(c2nn3c(=O)cc(C)nc3s2)C1 (configuration not stated)	11%	0	1	1	33*	i
COc1nc(-c2ccccc2)ccc1-c1noc(-c2ccccc2)n1	2%	1	1.1	1.8	6	i
COc1cc(CN2CCN(c3cccc(Cl)c3)CC2)cc(OC)c1OC	2%	3	1	1	3	i
CCC(OC(=O)c1cc2sccc2n1C)C(=O)NCC1CCCO1 (configuration not stated)	9%	2	0.99	1.1	19	i
Cc1c(C(=O)O)cnc2cc(-c3ccc(Cl)cc3)nn12	7%	9	1.1	2.1*	4	/
Cc1ccc(C(=O)Nc2sc3c(c2C(=O)O)CCCCC3)o1	7%	0	1.2	1.1	14	i
CCOc1ccc(CC(=O)N2CCN(c3ccc(N4CCOCC4)nn3)CC2)cc1OCC	4%	2	1	2.1*	6	/
COc1cc(-c2nnc(-c3ccncc3)o2)ccc1OCc1ccccc1	9%	15	1.1	2.4*	11	i
CSc1nc2nc(-c3ccccc3)cc(C(F)(F)F)n2n1	3%	2	1.2	3.8*	3	/
CCCc1cc(C(=O)Nc2sc(C)c(C)c2C(=O)OCC)no1	3%	2	1	2.4*	4	/
Cc1ccsc1C1C(C(=O)O)c2ccccc2C(=O)N1C (configuration not stated)	79%	53*	1	1.2	85*	+
COc1ccc(-c2cc3nc(C)c(CCC(=O)NCc4ccco4)c(C)n3n2)c(OC)c1	5%	0	1	2.2*	8	i
CCOC(=O)c1cnn(CC2CCCCC2)c1N	7%	6	1	1.1	14	i
COc1ccc(-n2c(Cc3cccn3C)nnc2SCC(=O)Nc2ccc(C(C)=O)cc2)cc1	2%	2	1.1	1.1	5	i
O=C(CSc1nnc2scc(-c3ccccc3)n12)N1CCN(Cc2ccccc2)CC1	2%	3	1	1.1	12	i
COc1cc(-c2nc(S(=O)(=O)c3ccc(C)cc3)c(N(C)C)o2)cc(OC)c1OC	5%	0	1	1.1	11	i
CCN=c1sc(C(=O)NCCc2ccccc2)cc(=O)n1CC	8%	0	1.1	1	25*	i
COc1ccc(-c2nc(C#N)c(NC(C)c3ccccc3)o2)cc1OC (configuration not stated)	6%	5	1	3.9*	6	/
Cc1nn(-c2ccc(Cl)cc2)c2[nH]c(=O)c(CNCc3ccc4c(c3)OCO4)cc12	5%	7	1	1.3	9	i
O=C(Nc1cccc(S(=O)(=O)c2cccc(NC(=O)C3CC3)c2)c1)C1CC1	5%	9	1	1.1	6	i
O=C(O)CCCC(=O)Nc1ccccc1C(=O)O	6%	7	1	1.1	12	i
N#Cc1c(N)oc(-c2ccco2)c1-c1ccco1	5%	0	1.1	2.1*	10	/
Cc1c(CCC(=O)O)c(=O)oc2cc(O)ccc12	0%	0	1.1	2.1*	0	/
SMILES	NADH enzymes	Spn MK inh	A340 absorber	Fluor 339 460	Spn PMK inh	Spn DPM-DC inh
Cc1ccc(NC(=O)NC2(C(=O)NCc3ccco3)CCCCC2)cc1	6%	8	1	1.1	9	i
O=C1N=C(c2ccccc2)C(c2ccccc2)N1 (configuration not stated)	5%	9	1.1	2.2*	0	/
CC(C)(C)P(=O)(CO)c1ccccc1 (configuration not stated)	4%	11	1.1	1.1	0	i
Cc1cccn2c(=O)c3cc(C(=O)NCc4cccnc4)c(=N)n(C)c3nc12	9%	3	1	1.9	9	i
CCOC(=O)C1=C(C)NC(SCc2cc(=O)[nH][nH]2)=C(C#N)C1c1cccs1 (configuration not stated)	4%	7	1	1.1	4	i
O=C(C1CCCN(S(=O)(=O)Cc2ccccc2)C1)N1CCc2ccccc21 (configuration not stated)	2%	6	1.1	1.1	0	i
Cc1ccc2cc(C#N)c(NCCNC(=O)C3CC3)nc2c1C	14%	10	1	3.2*	6	i
O=C(CCNS(=O)(=O)c1cccc2nonc12)NCc1cccs1	4%	11	1.1	1.1	0	i
Cn1c(C(=O)N2CCN(c3ccc(Cl)cc3)CC2)cc2c(=O)n(C)c3ccccc3c21	16%	11	1	1	8	i
N#Cc1sc2nc3c(c(-c4cccnc4)c2c1N)CCC3	8%	7	1.1	1.2	7	i
Cc1ccc(C(=O)NCC(=O)OCC(=O)c2c(N)n(C)c(=O)n(C)c2=O)s1	3%	0	1	1.1	8	i
Cc1nc2nc(-c3cccs3)cn2nc1C	12%	11	1	3.7*	13	/
O=C(C1CCN(S(=O)(=O)c2ccc(F)cc2)CC1)N1CC=C(c2ccccc2)CC1	5%	3	1.1	1.1	13	i
COc1cc2cc(CN(CCCO)S(=O)(=O)c3ccccc3Cl)c(=O)[nH]c2cc1OC	17%	8	1.1	3.5*	25*	/
O=C(CCNC(=O)c1ccc(Br)o1)NCc1ccccn1	13%	0	1	0.76	9	i
CC(=O)N1CCC2(CC1)CC(=O)c1cc(OCC(=O)NCc3ccco3)ccc1O2	6%	0	1	3.4*	12	/
CN(CCc1ccccn1)C(=O)Nc1ccc(F)cc1	8%	8	1.1	1	17	i
Cc1ccc(C2C3CN(C(C)C)CC=C3C(C#N)=C(N)C2(C#N)C#N)cc1 (configuration not stated)	2%	5	0.99	2.3*	0	+[fluoresces]
Clc1c(-c2nnc3n2CCCCC3)sc2ccccc12	5%	0	1	1.1	14	i
Cc1c(NC(=O)CN2c3cccc4cccc(c34)S2(=O)=O)c(=O)n(-c2ccccc2)n1C	2%	5	1	2.5*	9	+[may fluoresce]
CCOC(=O)c1c(NC(=O)c2cccs2)sc(C)c1CC	2%	4	1.1	2.2*	0	/
Cc1ccc(O)c(C(=O)c2cc(C#N)c(=O)n(CC3CCCO3)c2)c1 (configuration not stated)	5%	3	1	1	17	i
Cc1cccn2c(=O)c3cc(C(=O)N4CCCc5ccccc54)n(C)c3nc12	2%	2	1	1.3	12	i

Assay outcomes (PubChem)
